Source: ChEMBL document CHEMBL3988442, “University of Dundee, Small-Polar-MMV Screening Library” (2021)
For some of these results: Entries with a potency or affinity are not part of this list.

Assays:
Set-up in all cases: scale not given: direction of the effect not stated beside the values
[1] = molecular target: Protein translocase subunit SecA (Escherichia coli (strain K12)) (UniProt P10408); assay: Assay to Identify E. coli SecA ATPase Inhibitors; assay type: functional; conditions: 30 µM
[2] = molecular target: T1, Ubiquitin-activating enzyme e1, putative (Leishmania donovani (strain BPK282A1)) (UniProt E9BSI1); assay: Leishmania donovani Ubiquitin Activating Enzyme (LdE1); assay type: functional; conditions: 30 µM
T1 sequence (whole entry): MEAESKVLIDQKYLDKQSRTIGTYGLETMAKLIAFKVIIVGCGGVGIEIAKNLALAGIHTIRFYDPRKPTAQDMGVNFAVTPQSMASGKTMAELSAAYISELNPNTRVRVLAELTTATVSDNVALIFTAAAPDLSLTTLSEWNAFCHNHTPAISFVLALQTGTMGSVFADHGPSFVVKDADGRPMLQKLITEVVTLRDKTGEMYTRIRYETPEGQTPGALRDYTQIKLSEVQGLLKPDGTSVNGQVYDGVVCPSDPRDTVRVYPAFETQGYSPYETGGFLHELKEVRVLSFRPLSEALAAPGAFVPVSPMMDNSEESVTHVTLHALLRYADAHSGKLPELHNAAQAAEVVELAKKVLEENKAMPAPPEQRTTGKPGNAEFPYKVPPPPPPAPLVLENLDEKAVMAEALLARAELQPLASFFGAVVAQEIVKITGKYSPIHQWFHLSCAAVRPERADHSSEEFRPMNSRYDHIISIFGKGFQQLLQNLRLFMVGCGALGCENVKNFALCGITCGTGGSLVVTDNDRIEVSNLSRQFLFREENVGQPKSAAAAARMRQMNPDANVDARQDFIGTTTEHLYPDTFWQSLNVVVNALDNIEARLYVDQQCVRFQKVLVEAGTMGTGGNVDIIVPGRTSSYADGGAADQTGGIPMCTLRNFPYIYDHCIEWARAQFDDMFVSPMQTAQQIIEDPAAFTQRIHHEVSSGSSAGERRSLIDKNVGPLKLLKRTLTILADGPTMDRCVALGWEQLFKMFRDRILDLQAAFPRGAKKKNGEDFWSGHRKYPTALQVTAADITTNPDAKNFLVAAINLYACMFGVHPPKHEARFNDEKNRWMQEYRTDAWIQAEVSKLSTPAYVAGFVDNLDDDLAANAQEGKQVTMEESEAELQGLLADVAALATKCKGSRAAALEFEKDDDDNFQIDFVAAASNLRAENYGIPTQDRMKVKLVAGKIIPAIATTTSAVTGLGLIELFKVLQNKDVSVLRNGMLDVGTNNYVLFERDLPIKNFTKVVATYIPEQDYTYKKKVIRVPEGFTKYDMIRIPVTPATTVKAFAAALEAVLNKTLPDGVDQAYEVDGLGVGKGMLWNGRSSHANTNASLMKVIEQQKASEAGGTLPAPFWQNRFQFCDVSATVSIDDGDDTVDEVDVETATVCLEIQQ

[3] = molecular target: AMP-activated protein kinase, AMPK (Homo sapiens) (UniProt P54646+O43741+P54619+Q9UGJ0+Q9Y478+Q13131+Q9UGI9); assay: AMP-dependent Kinase enzyme assay. An in vitro enzyme assay that detects ADP turnover that is directly proportional to AMPK activity. This uses naive AMPK that is activated during the assay with MK-8722; assay type: functional; conditions: 30 µM
[4] = molecular target: Sialic acid-binding Ig-like lectin 9 (Homo sapiens) (UniProt Q9Y336); assay: Hs-Siglec9 ALPHAscreen SOP 20170721; conditions: 10 µM
Sialic acid-binding Ig-like lectin 9 (Homo sapiens), sequence (Q9Y336 whole entry): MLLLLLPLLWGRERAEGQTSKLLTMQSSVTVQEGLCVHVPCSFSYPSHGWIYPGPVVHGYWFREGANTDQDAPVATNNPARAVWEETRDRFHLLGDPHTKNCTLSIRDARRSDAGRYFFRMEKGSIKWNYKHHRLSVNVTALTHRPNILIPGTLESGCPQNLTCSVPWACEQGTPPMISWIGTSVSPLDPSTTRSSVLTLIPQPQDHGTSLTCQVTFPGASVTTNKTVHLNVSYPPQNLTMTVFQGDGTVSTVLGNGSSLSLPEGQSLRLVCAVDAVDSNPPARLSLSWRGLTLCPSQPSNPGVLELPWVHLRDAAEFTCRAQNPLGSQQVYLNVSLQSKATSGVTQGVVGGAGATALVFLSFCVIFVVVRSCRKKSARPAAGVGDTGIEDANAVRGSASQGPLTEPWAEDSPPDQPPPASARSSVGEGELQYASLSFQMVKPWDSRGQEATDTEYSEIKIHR

Trypanosoma cruzi = assay: Trypanosoma cruzi phosphomannomutase and mannose-1-phosphate guanylyltransferase assay; assay type: functional; conditions: 10 µM
[5] = molecular target: T2, Arginase-2, mitochondrial (Homo sapiens) (UniProt P78540); assay: in vitro enzyme assay to detect the production of urea directly proportional to the activity of Arginase II; assay type: functional; conditions: 33.3 µM; note: in the data most compounds retested in dose-response had high values
T2 sequence (whole entry): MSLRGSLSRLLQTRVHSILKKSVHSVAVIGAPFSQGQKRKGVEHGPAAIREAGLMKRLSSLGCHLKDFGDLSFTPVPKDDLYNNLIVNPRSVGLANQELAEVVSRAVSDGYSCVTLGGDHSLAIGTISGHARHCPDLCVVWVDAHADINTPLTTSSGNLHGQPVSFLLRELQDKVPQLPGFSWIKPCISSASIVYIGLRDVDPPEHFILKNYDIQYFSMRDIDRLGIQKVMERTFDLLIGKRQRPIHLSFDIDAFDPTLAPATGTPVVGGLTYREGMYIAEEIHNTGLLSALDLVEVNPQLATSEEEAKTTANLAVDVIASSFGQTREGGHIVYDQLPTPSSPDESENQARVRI

[6] = molecular target: T3, Proteasome subunit beta (Trypanosoma cruzi) (UniProt O96673); assay: Trypanosoma cruzi proteasome chymotrypsin-like activity (TcProtChymo) assay.; note: in the data most compounds retested in dose-response had high values; assay type: functional; conditions: 9.37 µM
T3 sequence (whole entry): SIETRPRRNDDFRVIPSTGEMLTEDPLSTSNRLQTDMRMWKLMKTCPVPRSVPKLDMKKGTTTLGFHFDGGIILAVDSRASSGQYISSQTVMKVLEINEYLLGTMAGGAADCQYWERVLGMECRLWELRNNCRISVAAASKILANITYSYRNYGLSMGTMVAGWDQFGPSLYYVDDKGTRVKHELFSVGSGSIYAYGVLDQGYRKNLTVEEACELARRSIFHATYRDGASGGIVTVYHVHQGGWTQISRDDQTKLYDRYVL

Homo sapiens = organism: Homo sapiens; assay: To identify inhibition of the IFN signalling (Jak-Stat) pathway via expression of an eGFP reporter gene under the control of an IFN-stimulated response element (ISRE) containing MxA promoter.; assay type: functional; conditions: 30 µM
[7] = molecular target: T4, Tyrosyl-tRNA synthetase, putative (Trypanosoma cruzi (strain CL Brener)) (UniProt Q4DSP6); assay: Trypanosoma cruzi tyrosyl tRNA synthetase (TcYRS) _High Tyrosine SOP; assay type: functional; conditions: 30 µM; note: in the data most compounds retested in dose-response had high values
T4 sequence (whole entry): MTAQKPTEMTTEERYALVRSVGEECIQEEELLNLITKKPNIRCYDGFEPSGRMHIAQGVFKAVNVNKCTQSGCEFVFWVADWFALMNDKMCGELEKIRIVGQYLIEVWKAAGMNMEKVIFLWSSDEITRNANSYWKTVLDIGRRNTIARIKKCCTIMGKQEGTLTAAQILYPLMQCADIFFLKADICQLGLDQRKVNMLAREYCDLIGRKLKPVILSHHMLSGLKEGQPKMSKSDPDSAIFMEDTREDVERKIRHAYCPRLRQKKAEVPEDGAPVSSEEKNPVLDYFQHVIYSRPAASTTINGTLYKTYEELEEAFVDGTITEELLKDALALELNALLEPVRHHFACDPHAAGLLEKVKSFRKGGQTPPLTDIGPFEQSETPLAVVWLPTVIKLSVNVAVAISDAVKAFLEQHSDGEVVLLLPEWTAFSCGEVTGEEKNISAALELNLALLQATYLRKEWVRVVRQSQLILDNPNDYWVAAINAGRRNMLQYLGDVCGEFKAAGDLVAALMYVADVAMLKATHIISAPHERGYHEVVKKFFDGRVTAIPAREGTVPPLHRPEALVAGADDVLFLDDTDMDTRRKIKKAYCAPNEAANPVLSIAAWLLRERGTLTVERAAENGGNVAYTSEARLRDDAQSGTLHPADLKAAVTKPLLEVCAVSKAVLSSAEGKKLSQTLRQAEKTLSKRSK

[8] = molecular target: T4, Tyrosyl-tRNA synthetase, putative (Trypanosoma cruzi (strain CL Brener)); assay: Trypanosoma cruzi tyrosyl tRNA synthetase (TcYRS) SOP; assay type: functional; conditions: 30 µM
[9] = molecular target: Chromo domain-containing protein 1 (Saccharomyces cerevisiae (strain ATCC 204508 / S288c) (Baker's yeast)) (UniProt P32657); assay: ScCHD-1 Enzyme Inhibition Assay; assay type: functional; conditions: 30 µM; note: in the data most compounds retested in dose-response had high values
Chromo domain-containing protein 1 (Saccharomyces cerevisiae (strain ATCC 204508 / S288c) (Baker's yeast)), sequence (P32657 whole entry, the tested form may be a part): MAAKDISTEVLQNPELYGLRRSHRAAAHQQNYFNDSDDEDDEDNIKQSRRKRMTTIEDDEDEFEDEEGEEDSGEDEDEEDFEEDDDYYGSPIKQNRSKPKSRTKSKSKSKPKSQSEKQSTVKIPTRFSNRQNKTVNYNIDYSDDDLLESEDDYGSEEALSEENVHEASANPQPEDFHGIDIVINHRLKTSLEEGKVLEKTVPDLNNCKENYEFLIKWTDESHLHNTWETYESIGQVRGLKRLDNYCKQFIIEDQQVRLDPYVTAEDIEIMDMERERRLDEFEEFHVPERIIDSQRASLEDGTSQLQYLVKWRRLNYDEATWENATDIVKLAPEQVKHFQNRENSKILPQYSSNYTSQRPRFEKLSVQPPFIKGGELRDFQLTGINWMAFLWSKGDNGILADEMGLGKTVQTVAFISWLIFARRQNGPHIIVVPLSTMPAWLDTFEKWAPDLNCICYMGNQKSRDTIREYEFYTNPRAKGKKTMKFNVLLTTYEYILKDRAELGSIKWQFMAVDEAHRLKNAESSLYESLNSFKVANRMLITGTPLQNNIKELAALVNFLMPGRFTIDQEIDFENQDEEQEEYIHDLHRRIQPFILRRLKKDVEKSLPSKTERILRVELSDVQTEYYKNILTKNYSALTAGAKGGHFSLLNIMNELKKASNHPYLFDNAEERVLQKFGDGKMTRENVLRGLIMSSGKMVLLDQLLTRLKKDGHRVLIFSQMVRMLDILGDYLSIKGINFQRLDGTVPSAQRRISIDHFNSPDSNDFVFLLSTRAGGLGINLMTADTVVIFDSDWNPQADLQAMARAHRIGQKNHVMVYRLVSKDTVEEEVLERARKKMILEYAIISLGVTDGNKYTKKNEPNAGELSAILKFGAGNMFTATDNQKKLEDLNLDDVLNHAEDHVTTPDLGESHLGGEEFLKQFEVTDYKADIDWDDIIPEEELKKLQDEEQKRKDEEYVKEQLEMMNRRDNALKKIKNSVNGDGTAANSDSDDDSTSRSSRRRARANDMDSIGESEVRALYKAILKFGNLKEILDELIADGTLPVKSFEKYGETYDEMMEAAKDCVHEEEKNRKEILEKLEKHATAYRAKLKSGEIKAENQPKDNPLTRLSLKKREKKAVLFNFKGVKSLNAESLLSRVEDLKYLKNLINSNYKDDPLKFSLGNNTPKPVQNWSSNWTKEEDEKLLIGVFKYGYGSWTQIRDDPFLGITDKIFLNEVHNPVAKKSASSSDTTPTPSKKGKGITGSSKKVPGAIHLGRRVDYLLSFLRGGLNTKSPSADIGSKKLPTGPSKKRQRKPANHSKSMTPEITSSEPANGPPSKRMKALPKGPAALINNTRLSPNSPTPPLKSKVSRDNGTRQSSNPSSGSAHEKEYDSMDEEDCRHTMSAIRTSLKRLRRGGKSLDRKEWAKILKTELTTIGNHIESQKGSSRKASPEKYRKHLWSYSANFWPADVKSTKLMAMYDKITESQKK

Protein translocase subunit SecA (Escherichia coli (strain K12)), sequence (P10408 whole entry): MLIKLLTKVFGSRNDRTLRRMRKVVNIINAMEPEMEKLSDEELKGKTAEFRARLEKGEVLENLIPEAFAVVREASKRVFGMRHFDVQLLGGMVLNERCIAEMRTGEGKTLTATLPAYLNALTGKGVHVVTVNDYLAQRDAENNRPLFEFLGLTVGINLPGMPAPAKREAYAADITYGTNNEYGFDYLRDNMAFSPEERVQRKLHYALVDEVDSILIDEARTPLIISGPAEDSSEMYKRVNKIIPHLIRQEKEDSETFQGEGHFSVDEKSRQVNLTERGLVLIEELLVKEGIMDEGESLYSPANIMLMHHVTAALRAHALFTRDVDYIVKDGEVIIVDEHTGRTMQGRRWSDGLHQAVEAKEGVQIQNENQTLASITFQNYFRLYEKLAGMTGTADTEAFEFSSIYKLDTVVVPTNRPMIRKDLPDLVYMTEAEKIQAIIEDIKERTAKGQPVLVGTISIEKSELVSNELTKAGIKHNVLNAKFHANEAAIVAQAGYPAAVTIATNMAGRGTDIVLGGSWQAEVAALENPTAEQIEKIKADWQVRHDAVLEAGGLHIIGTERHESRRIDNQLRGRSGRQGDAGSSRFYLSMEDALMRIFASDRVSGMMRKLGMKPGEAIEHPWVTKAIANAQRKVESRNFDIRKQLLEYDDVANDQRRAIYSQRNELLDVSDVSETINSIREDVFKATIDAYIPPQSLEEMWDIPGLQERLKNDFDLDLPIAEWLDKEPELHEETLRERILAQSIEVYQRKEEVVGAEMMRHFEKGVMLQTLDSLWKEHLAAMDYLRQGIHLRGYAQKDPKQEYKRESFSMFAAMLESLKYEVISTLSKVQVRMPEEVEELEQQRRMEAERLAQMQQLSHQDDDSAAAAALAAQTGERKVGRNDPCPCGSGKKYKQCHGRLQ

CN(C)CCO[C@@H]1CC[C@H]2[C@H]1OCCN2C(=O)COc1ccccc1
Percent Effect [1]: -2.92%
Percent Effect [2]: 0%
Percent Effect [3]: -3.78%
Percent Effect [4]: 3.69%
Percent Effect (Trypanosoma cruzi): -0.88%
Percent Effect [5]: -27.1%
Percent Effect [6]: 17.7%
Percent Effect (Homo sapiens): 8.7%
Percent Effect [7]: -1.08%
Percent Effect [8]: 0%
Percent Effect [9]: 1.68%

O=C(NCC1CC1)C1CN(C(=O)c2ccncc2)CC12CCOCC2 (stereo not drawn)
Percent Effect [1]: 1.79%
Percent Effect [2]: 15.6%
Percent Effect [3]: -0.39%
Percent Effect [4]: -4.66%
Percent Effect (Trypanosoma cruzi): 0.296%
Percent Effect [5]: 4.52%
Percent Effect [6]: 17.6%
Percent Effect (Homo sapiens): 28.1%
Percent Effect [7]: 2.12%
Percent Effect [8]: 19.2%
Percent Effect [9]: -10.9%

Cc1nccn1-c1cc(CNC(=O)CCC2CCCO2)ccn1 (stereo not drawn)
Percent Effect [1]: -0.34%
Percent Effect [2]: 26.3%
Percent Effect [3]: 1.23%
Percent Effect [4]: -7.85%
Percent Effect (Trypanosoma cruzi): 3.08%
Percent Effect [5]: 1.8%
Percent Effect [6]: 18.9%
Percent Effect (Homo sapiens): 3.69%
Percent Effect [7]: 8.37%
Percent Effect [8]: 28.4%
Percent Effect [9]: -9.77%

CN(C)c1ncc(-c2cc(C(=O)O)n(CC3CC3)c2)cn1
Percent Effect [1]: -1.6%
Percent Effect [2]: -2.7%
Percent Effect [3]: 5.47%
Percent Effect [4]: -3.4%
Percent Effect (Trypanosoma cruzi): 1.95%
Percent Effect [5]: -0.833%
Percent Effect [6]: 7.69%
Percent Effect (Homo sapiens): 7.22%
Percent Effect [7]: 5.94%
Percent Effect [8]: -3.66%
Percent Effect [9]: -8.88%

O=C(NCc1ccco1)C1CCCN1Cc1nc(-c2ccco2)no1 (stereo not drawn)
Percent Effect [1]: -0.649%
Percent Effect [2]: 13.5%
Percent Effect [3]: 0.501%
Percent Effect [4]: -7.57%
Percent Effect (Trypanosoma cruzi): -4.18%
Percent Effect [5]: 4.99%
Percent Effect [6]: 7.9%
Percent Effect (Homo sapiens): 10.9%
Percent Effect [7]: 7.92%
Percent Effect [8]: 15.8%
Percent Effect [9]: -0.371%

COc1cn(-c2ccccc2)nc1C(=O)NCCCN1CCCC(C)C1 (stereo not drawn)
Percent Effect [1]: -5.93%
Percent Effect [2]: 0%
Percent Effect [3]: 1.22%
Percent Effect [4]: 18%
Percent Effect (Trypanosoma cruzi): 2.62%
Percent Effect [5]: 0.356%
Percent Effect [6]: -2.2%
Percent Effect (Homo sapiens): 5.68%
Percent Effect [7]: 4.85%
Percent Effect [8]: 9.76%
Percent Effect [9]: -1.59%

COCCN1CCC(CN(CC2CCCO2)C(=O)CCNC(C)=O)CC1 (stereo not drawn)
Percent Effect [1]: -1.45%
Percent Effect [2]: -4.17%
Percent Effect [3]: -2.84%
Percent Effect [4]: -5.53%
Percent Effect (Trypanosoma cruzi): -1.26%
Percent Effect [5]: 0.883%
Percent Effect [6]: 1.75%
Percent Effect (Homo sapiens): -4.52%
Percent Effect [7]: 0%
Percent Effect [8]: 0%
Percent Effect [9]: 1.82%

CCOC(=O)NC(CNC(=O)c1ccccn1)CC(C)C (stereo not drawn)
Percent Effect [1]: -4.62%
Percent Effect [2]: 5.41%
Percent Effect [3]: 0.908%
Percent Effect [4]: -3.92%
Percent Effect (Trypanosoma cruzi): -3.03%
Percent Effect [5]: 2.23%
Percent Effect [6]: 4.72%
Percent Effect (Homo sapiens): -2.89%
Percent Effect [7]: 2.15%
Percent Effect [8]: 8.64%
Percent Effect [9]: -5.52%
